In the antibiotic and cytotoxicity screens of Wong et al. (2023):
The whole screen tested about 39,000 compounds, of which about 3,300 (8.5%) were called active. The sample holds actives, similar compounds and a random draw of the others, so the mix is not that of the screen.

Test system: HepG2
Test: cytotoxicity call (relative viability < 0.9)
Conditions: 10 µM

Compound	cytotoxicity call
COc1ccc(NC(=O)N(C)C[C@@H]2Oc3ncc(-c4cccc(C(F)(F)F)c4)cc3C(=O)N([C@H](C)CO)C[C@@H]2C)cc1	inactive
C[C@H](O)C#Cc1ccc2c(c1)O[C@@H](CN(C)C(=O)c1ccncc1)[C@H](C)CN([C@@H](C)CO)S2(=O)=O	inactive
Cc1noc(C)c1S(=O)(=O)N(C)C[C@H]1Oc2ccc(NS(=O)(=O)c3cn(C)cn3)cc2CC(=O)N([C@@H](C)CO)C[C@H]1C	inactive
Cc1noc(C)c1S(=O)(=O)Nc1ccc2c(c1)C(=O)N([C@H](C)CO)C[C@H](C)[C@@H](CN(C)CC1CCCCC1)OCCCC[C@H](C)O2	inactive
Nc1ncnc2c1ncn2CCN1CCOCC1	inactive
C[C@@H]1CN([C@@H](C)CO)C(=O)Cc2cc(NC(=O)Cn3cnnn3)ccc2O[C@H]1CN(C)C(=O)Nc1ccccc1	inactive
Oc1ccc(F)c2ccccc12	inactive
C[C@H](CO)N1C[C@H](C)[C@H](CN(C)C(=O)Nc2ccc(C(F)(F)F)cc2)OCCCC[C@H](C)Oc2ccc(NC(=O)Nc3ccccc3)cc2C1=O	inactive
Cc1ccc(S(=O)(=O)Nc2ccc3c(c2)CC(=O)N([C@H](C)CO)C[C@@H](C)[C@@H](CN(C)S(=O)(=O)c2c(C)noc2C)O3)cc1	inactive
CS(=O)(=O)Nc1ccc2oc3c(OC(F)F)ccc(C(=O)Nc4c(Cl)cncc4Cl)c3c2c1	inactive
C[C@H](CO)N1C[C@H](C)[C@@H](CN(C)C(=O)NC2CCCCC2)Oc2c(NC(=O)c3cnccn3)cccc2C1=O	inactive
COc1ccc(CN(C)C[C@H]2OCCCC[C@@H](C)Oc3ccc(NC(=O)c4ccccc4)cc3C(=O)N([C@@H](C)CO)C[C@H]2C)cc1	inactive
O[C@@H]1Cc2ccccc2[C@H]1O	inactive
C[C@H](CO)N1C[C@H](C)[C@@H](CN(C)CC2CC2)OCCCC[C@H](C)Oc2ccc(NC(=O)Nc3ccccc3)cc2C1=O	inactive
C[C@@H]1CCCCO[C@@H](CN(C)C(=O)C2CCCCC2)[C@@H](C)CN([C@@H](C)CO)C(=O)c2cc(NC(=O)c3ccccc3)ccc2O1	inactive
C[C@@H]1CN([C@@H](C)CO)C(=O)c2cc(NS(=O)(=O)c3ccc(Cl)cc3)ccc2O[C@@H](C)CCCCO[C@H]1CN(C)C(=O)Cc1ccccc1	inactive
C[C@@H]1CN([C@H](C)CO)C(=O)c2cc(NC(=O)Nc3ccc(C(F)(F)F)cc3)ccc2O[C@H]1CN(C)Cc1ccc(-c2ccccc2)cc1	active
C[C@H](CO)N1C[C@H](C)[C@H](CN(C)S(=O)(=O)c2ccc(Cl)cc2)OCCCC[C@H](C)Oc2ccc(NC(=O)NC3CCCCC3)cc2C1=O	inactive
C[C@@H]1CCCCO[C@H](CN(C)Cc2ccc3c(c2)OCO3)[C@H](C)CN([C@@H](C)CO)C(=O)c2cc(NC(=O)Nc3cccc4ccccc34)ccc2O1	active
COC(=O)c1c(CC[C@@H](CO)NC(=O)N2CCC[C@H]2Cn2cc(-c3ccccn3)nn2)oc(C(C)=O)c1C(=O)OC	inactive

Compound	cytotoxicity call
O=C(C[C@@H]1CC[C@H](NC(=O)CN2CCOCC2)[C@@H](CO)O1)NC1CCC1	inactive
C[C@H](CO)N1C[C@H](C)[C@@H](CN(C)C(=O)Nc2ccc(C(F)(F)F)cc2)Oc2c(NC(=O)c3nc4ccccc4s3)cccc2C1=O	inactive
COc1ccc2c(c1)OC1c3ccc(OC)cc3OCC21 (configuration not stated)	inactive
CCOc1cc2ncc(C#N)c(Nc3ccc(OCc4ccccn4)c(Cl)c3)c2cc1NC(=O)/C=C/CN(C)C	active
Cc1ccc(S(=O)(=O)Nc2ccc3c(c2)C(=O)N([C@H](C)CO)C[C@H](C)[C@H](CN(C)C(=O)Nc2ccc(F)cc2)OCCCC[C@@H](C)O3)cc1	inactive
C[C@H]1CCCCO[C@@H](CN(C)C(=O)Nc2ccc(C(F)(F)F)cc2)[C@@H](C)CN([C@@H](C)CO)C(=O)c2cc(NC(=O)Cc3ccccc3)ccc2O1	inactive
C[C@@H]1CN([C@@H](C)CO)C(=O)c2cc(NC(=O)Nc3ccc4c(c3)OCO4)ccc2O[C@@H](C)CCCCO[C@@H]1CN(C)Cc1ccc(C(F)(F)F)cc1	inactive
COc1ccc(S(=O)(=O)N(C)C[C@@H]2Oc3c(NS(=O)(=O)c4cn(C)cn4)cccc3C(=O)N([C@H](C)CO)C[C@H]2C)cc1	inactive
O=C(C[C@@H]1C[C@H]2c3cc(NC(=O)NC4CCCC4)ccc3O[C@H]2[C@H](CO)O1)NCc1ccc(Oc2ccccc2)cc1	inactive
C[C@@H]1CN([C@@H](C)CO)C(=O)c2c(c3ccccc3n2C)-c2ccccc2CO[C@H]1CN(C)S(=O)(=O)c1ccc(Cl)cc1	active
COc1ccc(S(=O)(=O)Nc2ccc3c(c2)C(=O)N([C@H](C)CO)C[C@@H](C)[C@@H](CN(C)S(=O)(=O)c2cn(C)cn2)O3)cc1	inactive
CC(=O)O.Cc1c(-c2ccc(O)cc2)n(Cc2ccc(OCCN3CCCCCC3)cc2)c2ccc(O)cc12	active
COc1ccc([C@H]([C@@H](O)Cc2ccccc2)N(C[C@H](/C=C/c2ccccc2)NC(=O)C(Cl)(Cl)Cl)[C@@H](Cc2ccccc2)C(OC)OC)cc1	inactive
COC(=O)c1c(C#N)c(N)nc2c1CCC2	inactive
C[C@@H]1CCCCO[C@@H](CN(C)S(=O)(=O)c2ccc(Cl)cc2)[C@H](C)CN([C@H](C)CO)C(=O)c2cc(NC(=O)NC3CCCCC3)ccc2O1	active
C[C@@H]1CN([C@@H](C)CO)C(=O)c2cc(C#Cc3cccc(F)c3)cnc2O[C@H]1CN(C)Cc1ccccn1	inactive
C[C@@H]1CN([C@@H](C)CO)C(=O)c2cccc(NC(=O)Nc3ccc(F)cc3)c2O[C@@H]1CN(C)Cc1ccc(-c2ccccc2)cc1	active
CC(C)(C)[S@](=O)N1Cc2cc(C(=O)NCCN3CCCCC3)nc(-c3cccc(-c4ccc(C#N)cc4)c3)c2[C@@H]1CCO	inactive
Cc1cc(-c2ccccc2)nc(SCc2ccccc2)c1C#N	active
C[C@H](CO)N1C[C@H](C)[C@@H](CN(C)C(=O)Cc2ccccn2)Oc2ncc(C#CC3CCCCC3)cc2C1=O	inactive

Compound	cytotoxicity call
C[C@@H]1CN([C@@H](C)CO)C(=O)Cc2cc(NS(=O)(=O)c3cccs3)ccc2O[C@@H]1CN(C)Cc1ccc(Oc2ccccc2)cc1	inactive
C[C@H]1CN([C@@H](C)CO)S(=O)(=O)c2ccc(-c3cncnc3)cc2O[C@H]1CN(C)C(=O)Cc1ccncc1	inactive
COc1ccccc1CNC(=O)C[C@H]1C[C@H]2c3cc(NC(=O)c4ccc5c(c4)OCO5)ccc3O[C@H]2[C@@H](CO)O1	inactive
COCC(=O)Nc1ccc2c(c1)C(=O)N(C)C[C@H](OC)[C@@H](C)CN(Cc1ccccc1OC)[C@@H](C)CO2	inactive
C[C@@H]1CN([C@H](C)CO)S(=O)(=O)c2ccc(C#CC(C)(C)O)cc2O[C@@H]1CN(C)Cc1ccc(F)cc1	inactive
Cc1ccc(S(=O)(=O)N(C)C[C@H]2OCCCC[C@H](C)Oc3ccc(NC(=O)Cc4ccccc4)cc3C(=O)N([C@@H](C)CO)C[C@@H]2C)cc1	active
Fc1ccccc1-c1nc2ccn(Cc3ccc(-c4ccc(C(F)(F)F)cc4C(F)(F)F)nn3)cc-2n1	active
C[C@@H]1CN([C@@H](C)CO)S(=O)(=O)c2ccc(C#Cc3ccc(F)cc3)cc2O[C@H]1CN(C)S(=O)(=O)c1ccc(F)cc1	inactive
C[C@H]1CN([C@@H](C)CO)C(=O)Cc2cc(NC(=O)Nc3ccc(F)cc3)ccc2O[C@H]1CN(C)S(=O)(=O)c1ccc(Oc2ccccc2)cc1	active
COc1ccc(NC(=O)N(C)C[C@H]2Oc3c(NC(=O)Nc4cccc5ccccc45)cccc3C(=O)N([C@H](C)CO)C[C@@H]2C)cc1	inactive
C[C@@H]1CN([C@H](C)CO)C(=O)c2cc(NC(=O)NC3CCCCC3)ccc2O[C@H]1CN(C)Cc1ccc(C(F)(F)F)cc1	inactive
Cc1noc(C)c1NC(=O)N(C)C[C@H]1Oc2ccc(NS(C)(=O)=O)cc2C(=O)N([C@@H](C)CO)C[C@H]1C	inactive
COc1ccc(S(=O)(=O)Nc2ccc3c(c2)C(=O)N([C@@H](C)CO)C[C@H](C)[C@H](CN(C)CC2CCCCC2)OCCCC[C@H](C)O3)cc1	inactive
Cc1ccc(S(=O)(=O)N(C)C[C@H]2Oc3ccc(NC(=O)Nc4cccc5ccccc45)cc3CC(=O)N([C@H](C)CO)C[C@H]2C)cc1	inactive
C[C@@H]1CCCCO[C@H](CN(C)Cc2ccc(Cl)c(Cl)c2)[C@H](C)CN([C@@H](C)CO)C(=O)c2cc(NS(=O)(=O)c3ccc(Cl)cc3)ccc2O1	active
C[C@H](CO)N1C[C@H](C)[C@H](CN(C)Cc2ccc3c(c2)OCO3)OCCCC[C@H](C)Oc2ccc(NC(=O)Nc3ccc4c(c3)OCO4)cc2C1=O	active
O=C(C[C@@H]1C[C@@H]2c3cc(NC(=O)NC4CCCC4)ccc3O[C@@H]2[C@@H](CO)O1)NCCN1CCCCC1	inactive
Cc1cc(-c2ccccc2)oc2cc3ccccc3c1-2	inactive
O[C@@H]1[C@@H](O)[C@H](OC/C=C/c2ccccc2)O[C@H](CO[C@@H]2OC[C@@H](O)[C@@H](O)[C@@H]2O)[C@H]1O	inactive
